High-throughput results (PubChem)
CCHF vOTU inh – CCHFV vOTU protease inhibition; Pep-AMC fluorescence; inhibition, % at 11.5 µM; AID 651958; 370,000 compounds, 0.55% hits; in the data active = inhibition above about 30%
DUSP3 inh – blocks human VHR1 dual specificity phosphatase; P51452; recombinant VHR phosphatase, pNPP absorbance; inhibition, % at 13.3 µM; 290,000 compounds, 0.52% hits; AID 1654; in the data active = inhibition above about 50%
GDH-TPI counter-1 – counter-screen for M. tuberculosis FBA inhibitors: GDH-TPI coupled enzymes; GDH-TPI coupled enzyme counterscreen, NADH absorbance; inhibition, % at 4.8 µM; 360,000 compounds, 1.2% hits; AID 588335; in the data active = inhibition above about 30%
Mtb FBA inh – inhibits M. tuberculosis FBA enzyme | inhibition, % at 1 µM | purified M. tuberculosis FBA, fluorescence read-out | AID 588726 | 360,000 compounds, 2.3% hits
RecA intein inh – Mtb RecA intein splicing inhibition; P9WHJ3; cell-free RecA intein splicing, fluorescence; inhibition, % (concentration not given with the values); 290,000 compounds, 0.75% hits; in the data active = inhibition above about 30%
SARS 3CLpro inh – SARS-CoV 3CLpro protease inhibition. P0C6X7. recombinant SARS-CoV 3CLpro, quenched FRET peptide cleavage. inhibition, % at 6 µM. 290,000 compounds, 0.14% hits; in the data active = inhibition above about 12%
Mtb FBA inh conf – Mtb FBA inhibition, confirmed. purified M. tuberculosis FBA, fluorescence read-out. shares compounds with Mtb FBA inh. AID 651616. 5,600 compounds, 78% hits. inhibition, % at 1 µM
GDH-TPI counter-2 – GDH-TPI inhibition counter-screen for FBA inhibitors. shares compounds with Mtb FBA inh. GDH-TPI coupled enzyme counterscreen, fluorescence. inhibition, % at 1 µM. 5,600 compounds, 81% hits; in the data active = inhibition above about 10%
GDH-TPI DR – inhibits GDH-TPI coupling enzymes in dose response | 170 compounds, 79% hits | IC50, µM | shares compounds with Mtb FBA inh | GDH-TPI coupled enzyme assay, fluorescence, artifact counterscreen; call rule not given here
A number is an active result; 0 = inactive; - = not tested or not shown; + = active, no number. Rows were chosen to be rich in hits. Some 4.7% of all compounds tested hit in one or more screens of this group. Rule as the data show it, unless noted: active = inhibition above about 27%; inactive = the rest.

SMILES	CCHF vOTU inh	DUSP3 inh	GDH-TPI counter-1	Mtb FBA inh	RecA intein inh	SARS 3CLpro inh	Mtb FBA inh conf	GDH-TPI counter-2	others
COc1ccccc1CCn1cnc2c3cc(C)ccc3n(C)c2c1=O	0	0	0	46	0	0	+	+
Clc1cccc(-c2ccc(-c3nc4ccccn4c3NCc3ccccc3)cc2)c1	0	-	0	40	-	-	152	117
O=C1NC(c2ccc(O)cc2)Nc2ccccc21 (configuration not stated)	0	0	0	37	0	0	39	34
CCCCNC(=O)C1(C)CCCCCN1Cc1cccc2c(OC)cc(C(=O)OCC)cc12 (configuration not stated)	0	-	0	0	-	-	-	-
COc1cccc(C(=O)NCCS(=O)(=O)NCCCc2ccccc2)c1	0	-	0	0	0	-	-	-
COC(=O)[C@]12C[C@H](CC(=O)NCC34CC5CC(CC(C5)C3)C4)C(=O)N(Cc3ccc4c(c3)OCO4)C1=C[C@H](C(C)(C)C)O[C@@H]2C	0	-	-	-	-	-	-	-
O=[N+]([O-])c1ccc(COc2ccc(CN3CCCC3)cc2)cc1	0	-	0	0	-	-	-	-
COc1cc(OC)cc(-c2oc3cccnc3c2C#CCCO)c1	0	0	0	42	0	0	0	0
Cc1cccn2c(=O)c3cc(C(=O)NCCCn4ccnc4)n(C)c3nc12	0	0	0	59	0	0	77	53
COCCNc1nc(-c2ccc(Cl)cc2C)c2sccc2n1	0	-	0	69	-	-	0	0
COc1ccc(CCC2(C)OCC(CCCCO)O2)cc1 (configuration not stated)	0	-	0	0	-	-	-	-
CC(C)C[C@H]1CN(CCCC[C@H]2CNC(=O)C(=O)N2CC2CCCCC2)C(=O)C(=O)N1CC1CCCCC1	0	-	-	-	-	-	-	-
Cc1nn(Cc2cccc(C(N)=O)c2)c(C)c1Br	0	0	0	0	-	0	-	-
Cc1c(C)c2ccc(OC(C)C(=O)NCc3ccccn3)cc2oc1=O (configuration not stated)	0	0	0	87	0	0	155	121
O=C(COC(=O)c1ccccc1SCC(=O)NC1CCS(=O)(=O)C1)NC1CCS(=O)(=O)C1 (configuration not stated)	0	0	0	0	0	0	-	-
Clc1ccc(CSc2nnnn2-c2ccc3c(c2)OCO3)c(Cl)c1	0	0	0	0	0	0	-	-
O=C(N[C@@H](Cc1cccnc1)C(=O)N1CCC[C@H]1C(=O)NCCc1ccccc1Cl)C1CC1	0	-	-	-	-	-	-	-
CCOc1ccc(NC(=O)NNC(=O)c2ccc3ccccc3c2O)cc1	0	0	0	40	0	0	28	0	GDH-TPI DR=5.7
COc1ccc2cc(C(=O)NCc3ccccc3CN3CCCC3)ccc2c1	0	-	0	33	-	-	115	104
Cc1ccc(CN2CCSc3ccc(C(=O)NCC4CCCO4)cc32)cc1 (configuration not stated)	-	0	0	58	0	0	47	23
COc1ccccc1C=NN=C1c2ccccc2-c2ccccc21	0	-	0	0	-	-	-	-
COc1cc(CC(=O)N2C[C@H]3C[C@@H](C2)c2cccc(=O)n2C3)cc(OC)c1OC	0	-	0	0	-	-	-	-
Cc1oc2cc3oc(=O)c(CC(=O)NCCC(=O)O)c(C)c3cc2c1C	0	0	0	0	0	0	-	-
COc1ccc(-c2[nH]nc3oc(=O)cc(C)c23)cc1	0	0	0	43	0	0	0	0	GDH-TPI DR=3.4
COc1ccc(F)cc1C(=O)C1CCCN(Cc2ccc(Sc3nncn3C)o2)C1 (configuration not stated)	0	0	0	0	0	0	-	-
SMILES	CCHF vOTU inh	DUSP3 inh	GDH-TPI counter-1	Mtb FBA inh	RecA intein inh	SARS 3CLpro inh	Mtb FBA inh conf	GDH-TPI counter-2	others
CC[C@]12c3[nH]c4ccccc4c3CCN1C(=O)C(CC(=O)NCCc1ccccn1)C[C@@H]2C(=O)N1CCN(C(=O)C2CC2)CC1 (some centres not stated)	0	-	0	0	-	-	-	-
O=c1ccc2ccc(OCCOc3cccc(Cl)c3)cc2o1	0	0	0	49.4	0	0	173.1	157.2
Cc1cccn2c(=O)c3cc(C(=O)NCC(C)C)sc3nc12	0	0	0	0	0	0	-	-
Cc1cc(=O)oc2cc(OCC(=O)N3CCC(C(=O)O)(c4ccccc4)CC3)ccc12	0	0	0	28	0	0	0	26
CCOC(=O)CN1C(=O)C(Sc2n[nH]c(-c3ccccc3)n2)CCc2ccccc21 (configuration not stated)	0	0	0	0	0	0	-	-
CSc1nc2c(c(=O)[nH]1)C(c1ccccc1)C1=C(CC(C)(C)CC1=O)N2 (configuration not stated)	0	0	0	28.5	-	0	67.7	45.2
Nc1ccn([C@@H]2O[C@H](C(=O)N3CCN(CCO)CC3)[C@@H](O)[C@H]2O)c(=O)n1	0	-	-	-	-	-	-	-
Cc1cccc(CSC(=N)N)c1	0	0	0	0	0	0	-	-
CCCCc1ccc(NC(=O)CSc2nc(=O)n(CCCN3CCOCC3)c3c2CCC3)cc1	0	-	0	0	0	-	-	-
Cc1ccc(OCC(=O)Nc2ccc(O)c(C(=O)O)c2)cc1C	0	0	0	71.5	0	0	+	+
CCCCOCCCNC(=O)C[C@H]1C[C@@]2(C(=O)OC)C(=C[C@H](C(C)C)O[C@@H]2C2CC2)N(Cc2cccc3ccccc23)C1=O	0	-	-	-	-	-	-	-
CN(C)/C=N/c1nc2nccc(-c3cccc(Cl)c3)n2n1	0	0	0	34.1	-	0	0	0	GDH-TPI DR=2.18
COc1ccc(-n2c(NC(=O)c3ccc(Br)o3)c(C#N)c3nc4ccccc4nc32)cc1	-	0	-	-	0	0	-	-
COc1ccccc1OCC(=O)Nc1ccc(S(=O)(=O)N(C)c2ccccc2)cc1	0	0	0	0	0	0	-	-
CC(C)NC(=O)N(C)C[C@H]1Oc2cc(C#Cc3ccc(F)cc3)ccc2S(=O)(=O)N([C@H](C)CO)C[C@H]1C	0	-	0	0	-	-	-	-
CC(NC(=O)C1=CC=CN2CCS(=O)(=O)N=C12)c1ccc(Cl)c(Cl)c1 (configuration not stated)	0	-	0	0	-	-	-	-
COC(CNC(=O)CN1CCN(Cc2ccccc2F)C1=O)OC	0	0	0	0	0	0	-	-
COc1ccc(CC2=NCCc3cc(OC)c(OC)cc32)cc1OC	0	-	0	94	-	-	+	157
COc1cc(/C=N/NC(=O)c2ccncc2)ccc1O	0	0	0	0	0	0	-	-
N#CC1=C(C2CC2)CC(c2ccccc2)C(C#N)=C1N (configuration not stated)	0	0	0	33	0	0	0	0	GDH-TPI DR=0
O=C(Nc1ccc(F)cc1)c1nc(S(=O)(=O)Cc2ccccc2)ncc1Cl	0	0	0	0	0	0	-	-
Cc1cccn2c(=O)c3cc(C(=O)N4CCCCC4)sc3nc12	0	0	31.3	63.9	0	0	122.0	83.3
CC1=CC2=NC(=O)CC(C)(C(=O)N(CC(=O)NC3CCCC3)c3cc(C)cc(C)c3)N2C=C1 (configuration not stated)	0	0	0	57	0	0	+	+
CC(C)Oc1ccc(CCNC(=O)CC2C(=O)NCCN2C)cc1 (configuration not stated)	0	0	0	0	0	0	-	-
COc1ccc2[nH]c(C(=O)NCCN3CCOCC3)cc2c1	0	0	0	77.0	0	0	43.0	34.6
